Out of some 29,000 compounds screened, about 85 (0.3%) were called active. This is one part of a sample in which actives are shown more often than they occur. A number with no mark means an inactive call.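 The calls were made as follows: active = replicate mean overnight rise in green fluorescent reporter signal, 3 or more SD over negative controls; inactive = the rest.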
Experiment: fixK promoter GFP reporter activation – B. multivorans, primary screen (AID 1918990)
Conditions: 18 h, hits give high values

SMILES | z-score
Cc1cc(C)cc(NS(=O)(=O)c2ccc3[nH]cc(C(=O)N4CCCCC4)c(=O)c3c2)c1 | -1.09
Cc1ccc(OCC(=O)NC(c2ccc3c(c2)CCO3)C2CC(O)C2)cc1 (centres undefined) | 0.72
COc1cc2c(=O)c(S(=O)(=O)c3ccc(C(C)C)cc3)cn(Cc3ccccc3C)c2cc1OC | 0.3
COc1ccc(C2=NC3(CCCCC3)N(CC(=O)Nc3ccc(C(C)C)cc3)C2=O)cc1 | -0.47
CCCN1CCN(CCCNC(=O)Cn2nc(CC)n3c(cc4occc43)c2=O)CC1 | 0.72
Cc1nn(-c2nc(-c3ccccc3)cc(C(F)(F)F)n2)c(C)c1Cl | -0.93
CC(NC(=O)CCN1CCN(C)CC1)c1cnn(-c2ccccc2)c1 (centres undefined) | 0.09
CCOC(=O)c1ccc(-c2ccc(/C=C(\C#N)C(=O)Nc3ccc(OCC)cc3)o2)cc1 | 0.84
CC(C)(C)C(Cn1ccnc1)NC(=O)C=Cc1cc(CO)cs1 (centres undefined) | 0.54
COc1cccc(CNC(=O)c2cc(=O)[nH]c3ccc(S(=O)(=O)N4CCCCC4)cc23)c1 | -0.5
Cc1ccc(Cl)cc1NC(=O)CCS(=O)(=O)c1ccc(Br)s1 | -1.34
COc1ccc(-c2noc(CCC(=O)N(C)c3ccccc3C)n2)cc1 | -1.83
CC(Cn1cccn1)NC1CCN(C(=O)c2cccnc2)CC1 (centres undefined) | -2
C#CC(C)(CC)NC(=O)Cn1nnc(-c2ccc(OCc3c(F)cccc3Cl)cc2)n1 (centres undefined) | 0.9
Cc1nc2c(-c3ccccc3)c(C)nn2c(C)c1CCC(=O)NCCc1ccccc1 | -0.95
COc1ccccc1C1C(C(=O)N2CCCCC2)=C(C)Nc2nc3ccccc3n21 (centres undefined) | -0.33
CCCCNC(=O)c1ccc2c(c1)NC(=O)C(C(C)C)N2 (centres undefined) | 0.08
CNC(=O)c1cccc(NC(=O)CCCc2cccs2)c1C | -1.26
CCOc1ccc(S(=O)(=O)N(CC(=O)NCCSCc2ccc(C)cc2)c2ccccc2)cc1 | -1.04
CN(Cc1cnn(-c2ccc(F)cc2)c1)C(=O)C(C)(C)N1CCOCC1 | -1.96
O=C(c1ccc2c(c1)N(Cc1ccc(Cl)cc1)C(=O)c1ccccc1S2(=O)=O)N1CCCCC1 | 0.84
COc1cccc2c1C1(CCN(C(=O)c3ccccn3)CC1)OCC2 | 0.69
COC(=O)c1ccc(N2CCN(C(=O)c3csc(C)n3)CC2)cc1 | -0.55
Cc1ccc2oc3c(c(=O)c2c1)C(c1ccc(O)cc1)N(Cc1ccc2c(c1)OCO2)C3=O (centres undefined) | -1.07

SMILES | z-score
COCCN(CCOC)C(=O)c1ccc(-c2ncccc2Cl)cc1 | 0.44
CC(=O)N1CCN(Cc2cc(Cl)cc(Cl)c2)C2CS(=O)(=O)CC21 (centres undefined) | 1.37
CCc1ccccc1N1CC(c2nc3ccccc3n2CCCCOc2ccccc2)CC1=O (centres undefined) | 5.94 (active)
COC(=O)c1ccccc1NS(=O)(=O)c1ccc2c(c1)CCCN2C(C)=O | -1.34
Nc1ccnc(N2CCCC(c3[nH]ncc3-c3ccc(F)cc3)C2)n1 (centres undefined) | -0.16
CCOc1ccccc1NC(=O)Cn1c(=O)n(Cc2ccco2)c(=O)c2sc3ccccc3c21 | -1.53
CCOc1ccc2nc(N3CCC(C(=O)Nc4cc(C)ccc4C)CC3)sc2c1 | -0.96
COc1ccc(NC(=O)CNC(=O)Cn2ccc3ccccc3c2=O)c(OC)c1 | -2.14
CN(C)C1CN(Cc2cnc(-c3ccc(Cl)cc3)nc2)CC1O (centres undefined) | -0.39
COc1ccc(OCCCn2c(C3CC(=O)N(c4ccc(F)cc4)C3)nc3ccccc32)cc1 (centres undefined) | 0.64
COc1ccccc1CNC(=O)Cn1nccc1C1CCCNC1 (centres undefined) | 0
COc1ccc(CNc2nc(-c3ccccc3)nn2C(=O)c2ccccc2OC)cc1 | 0.5
CCNC(=O)Cn1nc(C)n2c(cc3c(OC)cccc32)c1=O | -1.37
Cc1c[nH]c(CNC(=O)COCc2nc3ccc(F)cc3[nH]2)c(C)c1=O | -1.57
Cc1cccc(C)c1OCC(=O)NC(Cc1c[nH]c2ccccc12)C(=O)O (centres undefined) | 0.01
COc1ncccc1NC(=O)NCc1nncn1C1CCCCC1 | 0.26
COCCCNC(=O)c1c(NC(=O)c2cc(=O)c3cc(C)c(C)cc3o2)sc2c1CCCC2 | -0.42
COc1ccccc1-c1cc(C(F)(F)F)nc(S(=O)(=O)CCCC(=O)Nc2ccc(F)cc2F)n1 | -0.87
COc1ccc(C2=NC(c3ccncc3)=Nc3ccc(Br)cc3N2)cc1 | -0.81
COc1ccccc1CNC(=O)CCn1c(=O)c2ccccc2n(CC(=O)Nc2cccc(Cl)c2)c1=O | 0.27
COc1ccc(-c2noc(CSc3nc(C)cc(=O)[nH]3)n2)cc1OC | -1.97
Cc1ccc(C)c(N2CCN(C(=O)CN3C(=O)COc4ccc(S(=O)(=O)N5CCCCCC5)cc43)CC2)c1 | -0.13
CCc1ccc(NC(=O)CN2C(=O)C(c3ccccc3)=NC23CCCCCC3)cc1 | -1.83
O=C(NC1CCCC1Cc1ccc(F)cc1)c1cccc(=O)[nH]1 (centres undefined) | 0.15

SMILES | z-score
O=C(NC1CCCCC1)c1ccc2c(c1)N(Cc1ccc(Cl)cc1)C(=O)c1ccccc1S2=O (centres undefined) | 0.06
COc1cccc(-c2nc(CS(=O)(=O)CC(=O)NCCc3ccc(OC)c(OC)c3)c(C)o2)c1 | -0.64
Cc1[nH]c(=O)[nH]c(=O)c1CC(=O)NCc1ccc(-c2ncon2)cc1 | -1.58
CCC(=O)N1CCc2cc(Br)cc(S(=O)(=O)CCC(=O)N3CCN(c4ccc(F)cc4)CC3)c21 | 3.68 (active)
COc1cc(NC(=O)CCNC(=O)Cn2ccc3ccccc3c2=O)cc(OC)c1OC | 0.24
CCCC(=O)Nc1cc2nn(-c3ccccc3)nc2cc1C | -0.72
CCn1cc(C(=O)N(C)Cc2ccccc2)c(=O)c2cc(S(=O)(=O)N3CCCCCC3)ccc21 | -2.08
CCC(=O)N1CCc2cc(Br)cc(S(=O)(=O)CCC(=O)NCc3ccccc3OC)c21 | -0.86
COc1ccc(NC(=O)c2cnc(Nc3ccc(C)c(Cl)c3)c3ccccc23)cc1OC | 0.07
Cc1cc(C(=O)NCCCc2nnc3ccccn23)nc(C)n1 | -0.17
CCC(=O)N1CCc2cc(S(=O)(=O)NC(Cc3ccccc3)C(=O)NCc3ccccc3)ccc21 (centres undefined) | -1.81
COCCN(CC=Cc1ccccc1)Cc1ccc2nonc2c1 | 0.18
CC(Sc1oc(-c2ccco2)nc1S(=O)(=O)c1ccc(Br)cc1)c1ccccc1 (centres undefined) | -1.12
CC1CCC2(CC1)N=C(c1ccccc1)C(=O)N2CC(=O)Nc1ccc(F)c(Cl)c1 (centres undefined) | -1.75
Cc1cc(C(=O)NCc2nc(N)n[nH]2)c2c(C)nn(C)c2n1 | 0.15
CC(NC(=O)N1CCCN(C(=O)C(F)(F)F)CC1)c1ccc(Cl)cc1 (centres undefined) | 0.97
COc1ccc2c(c1)c(=O)c(S(=O)(=O)c1ccc(F)cc1)cn2CC(=O)Nc1ccc(C)cc1C | -1.75
CCOc1ccc(N2CC(c3nc4ccccc4n3CCOc3ccc(OC)cc3)CC2=O)cc1 (centres undefined) | -4.05
CCCc1noc(C2CCC(=O)N(Cc3ccc(Cl)cc3)C2)n1 (centres undefined) | -0.44
CC(C)S(=O)(=O)c1oc(-c2ccc(F)cc2)nc1S(=O)(=O)c1ccc(F)cc1 | -3.54
COc1cccc(Cn2c(SCc3ccc(C(=O)N4CCCCC4)cc3)nc3ccncc32)c1 | -4.02
CN1CCCn2nc(C(=O)NCCCCc3ccccc3)cc2C1 | -1.24
CC(C)(C)NC(=O)CSc1nc(-c2ccc(F)cc2)cc(C(F)(F)F)n1 | -1.55
Cc1ccc(-c2nc(S(=O)(=O)c3ccc(C)cc3)c(N3CCCCCC3)o2)cc1 | -0.18

SMILES | z-score
O=S(=O)(NCC(c1ccccc1)N1CCc2ccccc21)c1ccccc1 (centres undefined) | -0.54
CN(CCNC(=O)CN1CCCC(c2ccccc2)C1)S(C)(=O)=O (centres undefined) | 0.17
Cn1c(=O)c2c(nc(SCC(=O)Nc3ccc(F)cc3)n2Cc2ccccc2)n(C)c1=O | -1.14
O=C1CCC2(CCCN(C(=O)c3n[nH]c4c3CCCC4)C2)CN1CC1CC1 (centres undefined) | -0.52
CCSC(C)C(=O)N1CCc2c(nc(-c3ccncc3)nc2N(C)C)C1 (centres undefined) | -1.6
O=C(CCc1cccc(Cl)c1)NC1COCC1Cc1ccncc1 (centres undefined) | -0.84
Cc1cccc(C(=O)N2CCC[C@@]3(CN(Cc4ncc(C)[nH]4)CCC3O)C2)c1 (some centres undefined) | 0.68
CC(C)Cn1c(=O)c2ccccc2n2c(CCC(=O)N3CCN(c4cccc(Cl)c4)CC3)nnc12 | -1.08
COc1ccc(CNC(=O)c2cc3c(=O)[nH]c4ccc(C)cc4c3s2)c(OC)c1 | -1.16
CCOC(=O)C1CCCN(C(=O)Cn2ncc3c(C)n(Cc4ccc(F)cc4)c(C)c3c2=O)C1 (centres undefined) | 0.33
CCOC(=O)c1ccc(N2C(=O)c3n[nH]c(C)c3C2c2ccc(O)c(OC)c2)cc1 (centres undefined) | -1.68
Cc1nc(C2CCN(S(=O)(=O)CCC3CCS(=O)(=O)C3)CC2)no1 (centres undefined) | 0.66
CCCOc1ccc(C2c3c(-c4ccccc4O)n[nH]c3C(=O)N2Cc2cccnc2)cc1 (centres undefined) | -1.98
CCC(=O)N1CCc2cc(Br)cc(S(=O)(=O)CCC(=O)NCCc3ccc(OC)c(OC)c3)c21 | 2.58
COc1ccc(N(C)C(=O)C2CCN(S(=O)(=O)c3cc(Br)cc4c3N(C(C)=O)CC4)CC2)cc1 | -1.87
COc1ccc(-c2nc3ccccc3o2)cc1NC(=O)c1cc([N+](=O)[O-])ccc1N1CCOCC1 | -1.81
CCC1CCCCN1S(=O)(=O)c1ccc(NC(=O)c2cc(=O)c3ccccc3o2)cc1 (centres undefined) | -1.59
O=C(CSc1ccncc1)NC1CCOCC1Oc1cccc(F)c1 (centres undefined) | -0.58
Cc1ccc(NC(=O)NC(C)c2c(-n3cccc3)sc(C)c2C)c(C)c1 (centres undefined) | -1.6
CCc1ccc(CN(Cc2ccco2)C(=O)c2ccccc2Cl)cc1 | 1.11
COc1ccc(NC(=O)CCN2CCN(CCO)CC2)cc1 | -3.11
O=C(c1ccnc(CC2COc3ccccc3C2)c1)N1CCOCC1 (centres undefined) | 1.09
